# Pf apPOL inh = Pf-apPOL DNA polymerase inhibition | Recombinant Pf-apPOL, molecular beacon fluorescence, 1.5 h | inhibition, % at 10 µM | 210,000 compounds, 0.25% hits | AID 1794808
# mHTT CaM bind = mHTT-calmodulin interaction abrogation; AlphaScreen His-mHTT/GST-CaM binding, luminescence; P42858; inhibition, % at 15 µM; 190,000 compounds, 3.6% hits;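 further: 0% = both proteins with DMSO and 100% = one protein alone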
# The depositor's hits bear a star; i = inactive; · = no result given. An excerpt weighted towards active compounds, which were near 3.6% of everything screened. No stated cut-off is given here; in the data, active means inhibition above about 50%; inactive means the rest.
SMILES,Pf apPOL inh,mHTT CaM bind
O=[N+]([O-])c1ccc(-c2nc3nc4ccccc4nc3n2CCCN2CCOCC2)cc1,-6,-14
N#CC1=C(N)SC(N)=C(C#N)C1c1cccc(F)c1,-50,27
Cc1c(OC(=O)c2ccco2)ccc2c1OC(=Cc1ccco1)C2=O,2,19
CC(C)(C)C(=O)N1CCCC1c1nc2cc(-c3ccccc3)ccc2o1 (stereo not drawn),1,15
CC(C)NC(=O)c1ccc(OCC2CCN(C(=O)c3ccc(Br)o3)CC2)cc1,-1,14
Cc1nc2c(C(=O)NCc3ccccc3)cnn2c(C)c1Cc1ccccc1F,-10,21
COc1ccc(C(CCN2CCCC(C)C2)c2c(OC)cc(OC)c3c(-c4ccccc4)cc(=O)oc23)cc1 (stereo not drawn),-3,100*
Cc1ccccc1-n1c(O)c(C2=c3cc(Br)ccc3=NC2=O)sc1=O,7,63*
CCC(Sc1nc2ccccc2o1)C(=O)Nc1ccc(Cl)cn1 (stereo not drawn),-2,-16
O=C(Nc1c2c(nn1-c1ccc([N+](=O)[O-])cc1)CSC2)c1ccc(Cl)c([N+](=O)[O-])c1,-5,56*
COc1cccc(C2N(c3ccccn3)C(=O)C3CCCN32)c1OC (stereo not drawn),-2,-3
Cc1cccc(COC[C@H](CC(C)C)N2CCN(C(=O)c3ccc(C(C)(C)C)cc3)CCC2=O)c1,-4,-15
CC1(C)OC(=O)C(=Cc2ccc(-c3cccc(Cl)c3)o2)C(=O)O1,6,55*
CCOc1ccc(C2=C/C(=C\c3ccc(Br)o3)C(=O)O2)cc1,-5,98*
Cc1ccc(NC(=O)N2CCc3nc[nH]c3C2)c(Cl)c1,-1,9
Cc1ccc(Nc2nc(-c3ccccc3)cs2)cc1,-9,64*
CC1=NOC(=O)/C1=C/c1ccc(OCc2cccc(F)c2)c(Br)c1,-2,31
Cc1nn(-c2ccccc2)c(N2CCOCC2)c1[N+](=O)[O-],-4,·
COc1ccccc1C(CCN(Cc1ccccc1)C(C)=O)c1ccc2c(c1)OCO2 (stereo not drawn),-4,99*
CCC(=O)N1CCc2cc(Br)cc(S(=O)(=O)Nc3c(C)cccc3C)c21,-9,1
Cc1ccc(C)c(C(C)Sc2ncccc2C(=O)O)c1 (stereo not drawn),1,·
c1ccc2c(c1)nc1n2CCN(C2CCCCC2)C1,-4,2
CN(C)c1ccc(C(=O)Nc2ccc(O)c3c(=O)cc(-c4ccccc4Cl)oc23)cc1,2,54*
C#CCOc1c(/C=C2/C(=O)ON=C2C)cccc1OC,-9,11
CCCN1C(=O)Cc2cc(C(=O)N3CCOCC3)ccc21,1,-2
SMILES,Pf apPOL inh,mHTT CaM bind
CC(C)C[C@H]1COc2cccc(N3CCN(Cc4ccccc4F)CC3)c2S(=O)(=O)N1,-3,80*
Cc1ccc(N=CC=C2OC(C)(C)C(C)(C)O2)cc1,-1,56*
O=C(CSc1n[nH]c(-c2ccco2)n1)c1ccc(O)c(O)c1,0,3
COc1cc(C=Nc2ccccc2O)c([N+](=O)[O-])cc1OC,-6,86*
Cc1cc(OCC(=O)O/N=C(\N)c2ccncc2)ccc1Br,-1,i
O=C1N=c2ccccc2=C1c1c(O)[nH]c2ccccc12,-2,-2
Cc1ccccc1C(=O)N1CCCC(c2ccnc(-c3ccccc3)n2)C1 (stereo not drawn),-3,-2
O=C(CN1CCCCC1)N1N=C(c2ccccc2)CC1c1ccc2c(c1)OCO2 (stereo not drawn),-3,29
CC(=NNc1c(C)cccc1Cl)c1csc(-c2ccccc2)n1,2,·
Cc1ccc(C(c2ccc(C)o2)c2cc([N+](=O)[O-])cc(Br)c2O)o1,-4,65*
O=C(Nc1ccc2oc(-c3ccc(Cl)cc3)nc2c1)c1ccc(F)cc1,-4,2
COc1ccc(C2=C/C(=C\c3cccs3)C(=O)O2)cc1,-12,7
COCCNC(=O)C1CCN(Cc2cc(OC)c(OC)c(OC)c2)CC1,-6,-4
O=C(Nc1ccccc1Cl)c1ccccc1,0,-12
CC1=C(C(=O)Nc2ccccn2)C(c2ccc(F)cc2)C2=C(CCCC2=O)N1 (stereo not drawn),2,0
Cc1ccc(-c2nc3cccnc3n2CC(N)=O)cc1,-7,0
CCOc1cc(/C=C2/C(=O)ON=C2C)ccc1OCc1ccc(Cl)cc1,-7,-5
CC1=C(C(N)=O)C(c2cccs2)n2nc(SCc3ccccc3Cl)nc2N1 (stereo not drawn),-6,-1
COc1ccc(-c2c3c(=O)n(C)c(=O)n(C)c3cn2-c2ccccc2O)cc1,92*,21
CC(C)c1ccc(S(=O)(=O)N=C2C=CC(=O)c3ccccc32)cc1,11,67*
CC(=O)Nc1cccc(N=Cc2cc(Cc3ccccc3)ccc2O)c1,1,95*
CN(C)c1cccc(C(=O)Nc2ccc3c(N4CCCC4)ncnc3c2)c1,3,58*
CCOc1ccccc1NC(=O)c1c(NC(=O)CN2CCOCC2)sc2c1CCC2,0,-4
CN1c2cc(Cl)ccc2C(=O)NC12CCN(C(=O)Nc1ccccc1)CC2,0,-3
O=C(c1nn2c(c1Cl)NC(c1ccccc1)CC2C(F)(F)F)N1CCCCCC1 (stereo not drawn),-2,50
SMILES,Pf apPOL inh,mHTT CaM bind
Cc1c(Cl)cccc1NC(=O)CN1CCC(c2nc(-c3ccccc3)no2)CC1,0,-6
CCC(=O)N1CCN(c2cc(Oc3ccc(F)c(F)c3)ncn2)CC1,-10,2
Brc1csc(CN2CCc3nc(N4CCCC4)ncc3C2)c1,6,99*
CC(C)C1C(=O)N(Cc2cn(CCC3OCCO3)nn2)CCS(=O)(=O)N1Cc1ccc(-c2cccc(N(C)C)c2)cc1 (stereo not drawn),-1,68*
CSc1nnc(-c2nn(C)c3c2CN(C(=O)c2ccc(C#N)cc2)CC3)n1C,-4,-2
O=C1Nc2ccc(Br)cc2/C1=C/c1ccc2c(c1)OCO2,-5,25
Cc1nn(C(=O)C2CC2c2ccc(C(C)(C)C)cc2)c(C)c1Cl (stereo not drawn),0,-10
COc1ccc(C2CC(c3ccccc3O)=NC3(CCN(C(C)C)CC3)N2)cc1OC (stereo not drawn),-7,38
CNC(=O)C1CCN(c2nc3ccc(-c4ccsc4)nc3s2)CC1,3,3
Clc1ccc(Nc2nc(-c3cccnc3)cs2)cc1,-3,0
COc1ccc(C(C#N)N2N=C(c3ccccc3)CC2c2ccccc2)cc1OC (stereo not drawn),-3,79*
CC(C)C[C@@H](COCc1ccc(F)cc1)N1CCN(C(=O)c2cccc(C(F)(F)F)c2)CCC1=O,-5,60*
OC(CN1CCOCC1)Cn1c2ccc(Br)cc2c2cc(Br)ccc21 (stereo not drawn),-14,91*
NS(=O)(=O)c1ccc2c(c1)C1C=CCC1C(C1CC=CCC1)N2 (stereo not drawn),-3,95*
CCOc1ccccc1CN1CCc2nc(N3CCN(c4ncccn4)CC3)ncc2C1,-4,100*
Cc1ccc(NC(=O)N2CCCC(CCC(=O)N3CCOCC3)C2)cc1 (stereo not drawn),-6,1

# Bioassay records from PubChem.
